Assay [1] addresses Furin (Homo sapiens) (UniProt P09958). Nature of the assay: Furin counterscreen qHTS for Zika virus inhibitors (AID 1347149).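 For activity change, negative = inhibition: purified recombinant full-length human furin enzyme at 5 nM; fluorescence gain from furin cutting a BOC-RVRR-AMC peptide substrate over 15 min; top concentration of the series differs between compounds; plate controls were no-inhibitor control for no effect and no-enzyme control for full effect.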 Note: nearly all actives have a fitted effect of over 70% in size. Note: potency is the fitted concentration of half-maximal effect. Particulars: furin enzymatic counterscreen, fluorogenic substrate; series mostly up to 114 µM. The gist of the method: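 Counterscreen measures cleavage of 2 microM BOC-RVRR-AMC, below its ~15 microM Km, by 5 nM full-length human furin at pH 7.0 after a 15-min compound preincubation. Inhibition derives from the 15-min fluorescence increase at 37C.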

A short description of assay [2]: ZIKV-mCherry secondary qHTS for Zika virus inhibitors (AID 1347158). Note: top concentration of the series differs between compounds. The following applies: Vero cells, ZIKV-mCherry infection imaging, 48-72 h; series mostly up to 49.2 µM. The method, boiled down:
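Compounds were tested in Vero monkey kidney cells infected with recombinant mCherry-expressing Zika virus at MOI 1 for 48-72 h at 37 °C. Fixed cells were nuclear-stained and imaged, and infection rate was taken as the fraction of mCherry-positive cells.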

Assay [3] deals with Zika virus NS2B-NS3 protease (linked construct). The assay can be described thus: 384 well plate NINDS Rhodamine confirmatory qHTS for Zika virus inhibitors (AID 1347164).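 For activity change, negative = inhibition: top concentration of the series differs between compounds; plate controls were no-inhibitor control for no effect and no-enzyme control for full effect.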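 Note: fluorescence from protease cleavage of Ac-LKRR-rhodamine 110 substrate; nearly all actives have a fitted effect of over 65% in size.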 Note: potency is the fitted concentration of half-maximal effect. The following applies: rhodamine-110 peptide substrate fluorescence; series mostly up to 1 mM. The gist of the method:
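Enzyme (final 5/30/60 nM) + cpd (DMSO), ~15 min; add Ac-LKRR-Rd 10 microM final; 25 min RT, dark; FI ex 485/em 538; normalized to no-enzyme, no-inhibitor ctrls; aprotinin intraplate ctrl.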
For orientation: qHTS replaces the single test concentration by a dilution series.

The nature of assay [4]: Tertiary RLuc qRT-PCR qHTS assay for Zika virus inhibitors (AID 1347169). Note: nearly all actives have a fitted effect of over 55% in size. Note: potency is the fitted concentration of half-maximal effect. Particulars: infected Vero cells, reporter luminescence, 48-72 h; series mostly up to 1.74 µM. The method, boiled down:
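Vero, 1,000 cells/well, o/n 37 C; cpd pinned in DMSO; ZIKV-RLuc Cambodian, MOI 1-2, 48-72 h 37 C; live-cell RLuc substrate, lum read at 1-1.5 h.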

Assay [5] is described as follows: Confirmatory screen NINDS Rhodamine qHTS for Zika virus inhibitors (AID 1347161). Note: potency is the fitted concentration of half-maximal effect; nearly all actives have a fitted effect of over 60% in size. Particulars: purified enzyme assay, Rhodamine110 substrate fluorescence, 15 min; series mostly up to 114 µM. The gist of the method: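 Each compound, titrated, sat 15 min with 25 nM linked protease before 1.5 microM Rhodamine110 substrate went in. Fluorescence gain over the next 15 min, in pH 8.0 Tris with Tween 20, gave Hill-fitted curves.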

The test system of assay [6] is Zika virus NS2B-NS3 protease (linked). Nature of the assay: 384 well plate NINDS AMC confirmatory qHTS for Zika virus inhibitors (AID 1347163). Note: potency is the fitted concentration of half-maximal effect; nearly all actives have a fitted effect of over 50% in size. Particulars: Recombinant NS2B-NS3 protease, Ac-VKTGKR-AMC fluorescence; series mostly up to 1 mM. The method, boiled down:
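Fluorescence at 355/460 nm was read after 25 minutes of cleavage of 30 microM Ac-VKTGKR-AMC at room temperature, in the dark. Before substrate addition, compounds (up to 1 mM final) sat ~15 minutes with 5, 30 or 60 nM linked protease. Signals were normalized to no-enzyme and no-inhibitor wells.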

A short description of assay [7]: Primary qHTS for small molecule stabilizers of the endoplasmic reticulum resident proteome: Secreted ER Calcium Modulated Protein (SERCaMP) assay (AID 1508630). Note: % is set by controls: 0 for no effect and ±100 for the full control effect. The following applies: SH-SY5Y GLuc-SERCaMP (Gaussia luciferase released on ER calcium loss) secretion, thapsigargin, luminescence; series mostly up to 38.4 µM. The method, boiled down:
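The SH-SY5Y reporter protocol was run at 3 concentrations up to 38.3 uM (primary) or 11 concentrations (follow-up): 16 h compound, 100 nM thapsigargin for 4 h, then extracellular luciferase luminescence.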

Assay [8] in a line: AP1 Signaling Pathway (AID 357; active = well fitted curve in either direction with a large enough effect, not every such curve was filed as active;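 note: ME-180 reporter cells stimulated with EGF at its EC50 level; % is set by controls: 0 for no effect and ±100 for the full control effect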). The following applies: ME-180 AP-1-bla reporter, EGF-induced, beta-lactamase ratio, 5 h; at 17.2 µM (top of the series). The method, boiled down:
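Beta-lactamase reporter under AP-1 response element, ME-180 background. Stimulus: EC50 EGF. Compound exposure 5 h, 37 °C. Detection: CCF4, 2.5 h RT, 460/530 nm. Values: AC50 from titration.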

The nature of assay [9]: Stat Signaling Pathway (AID 446; active = well fitted curve in either direction with a large enough effect, not every such curve was filed as active;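 note: ME-180 cervical cancer cells given 40 pM IL-6 alongside compound; SIE-controlled beta-lactamase reporter measured as 460/530 nm FRET emission ratio; % is set by controls: 0 for no effect and ±100 for the full control effect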). Particulars: ME-180 (cervical carcinoma) SIE beta-lactamase reporter, IL-6 stimulated, 5 h; at 17.2 µM (top of the series). The gist of the method: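 Emission at 460 and 530 nm (excitation 405 nm) reports SIE-controlled beta-lactamase in ME-180 cells. Cells received compound with 40 pM IL-6 for 5 hrs at 37 C; data scaled between 300 pM IL-6 and 125 nM JAK-inhibitor controls.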

The target in assay [10] is Glucocorticoid receptor (Homo sapiens) (UniProt P04150). The assay can be described thus: GR-GFP Redistribution (AID 450;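 active = compounds whose dose series gives a full or clear partial fitted curve of increased nuclear translocation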; note: potency is the fitted concentration of half-maximal effect). The following applies: U2OS GR-GFP nuclear translocation, laser cytometry, 2 h.
Assay [11] has the same target. Nature of the assay: GR-EFC Redistribution (AID 451; calls by dose curve; note: potency is the fitted concentration of half-maximal effect). Particulars: CHO-K1 GR-EFC translocation, beta-gal luminescence, 2 h. The method, boiled down:
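Translocation of GR-ED fusion to nuclear EA restores b-gal, read by luminescence after 1 h room-temperature detection. Engineered CHO-K1 biosensor cells, 1,000/well, exposed 2 h at 37 C to titrations up to 46 uM final.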

Assay [12] deals with Mitogen-activated protein kinase 10 (Mus musculus) (UniProt Q61831). Nature of the assay: JNK3 AlphaScreen Assay (AID 530; active = well fitted curve in either direction with a large enough effect, not every such curve was filed as active;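 note: kinase came from lysate of stimulated human HepG2 cells; signal reports phosphorylation of biotinylated GST-cJun 1-79 at Ser73 with 10 µM ATP; % is set by controls: 0 for no effect and ±100 for the full control effect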). The following applies: JNK3 lysate, c-Jun phosphorylation; series mostly up to 57.1 µM. The gist of the method:
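qHTS titrations with 15 min compound pre-incubation before adding ATP (10 uM final). Read-out: AlphaScreen of Ser73-phosphorylated biotin-GST-cJun using HepG2 lysate JNK3 activated by IL-1β and TNFα.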
Background: Bead proximity is the source of the signal in Alpha formats.

Assay [13] addresses 3',5'-cyclic-AMP phosphodiesterase 4B (Homo sapiens) (UniProt Q07343). Nature of the assay: qHTS Assay for Inhibitors of PDE-IV (AID 607; active = well fitted activation curve with a large enough effect in the main read-out, with a control signal flat, not every such curve was filed as active; note: % of control where 0% means no effect). Particulars: HEK293 ACTOne CNG channel cells, membrane potential fluorescence; series mostly up to 22.9 µM. The method, boiled down:
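The readout is membrane depolarisation from a cAMP-sensing CNG channel, detected with a potential dye at ex 535/em 590. Cells were HEK293-derived (endogenous PDE-IV) at 1000 cells/well, titrated up to 22.9 uM final.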

The nature of assay [14]: qHTS Assay for Lipid Storage Modulators (AID 1519; calls by dose curve). The following applies: Drosophila S3 cells, BODIPY lipid droplet/cell ratio, laser cytometry, cells loaded with oleic acid. The method, boiled down:
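Cells seeded at 5,000 per well were treated with compounds over a concentration series and loaded with oleic acid (400 uM, as added). Lipid droplet fluorescence (488 nm excitation, 500-530 nm channel) was read by laser-scanning cytometry and normalized to 20 uM Triacsin C.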

The target of assay [15] is Ubiquitin carboxyl-terminal hydrolase 1 (Homo sapiens) (UniProt O94782). Nature of the assay: Inhibitors of USP1/UAF1: Pilot qHTS (AID 504865).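 Note: rhodamine fluorescence freed from ubiquitin-rhodamine substrate followed over time; top concentration of the series differs between compounds; % is set by controls: 0 for no effect and ±100 for the full control effect; nearly all actives have a fitted effect of over 35% in size.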 The following applies: purified USP1/UAF1, Ub-rhodamine cleavage fluorescence; series mostly up to 114 µM. The gist of the method: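 In 50mM HEPES pH 7.8 containing 0.5mM EDTA, 1mM TCEP, 0.1 mg/ml BSA and 0.01% Tween-20, 1nM USP1/UAF1 is exposed to compound for 15 min, then Ub-Rho (150nM final) is added and fluorescence is read over time.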

Assay [16] in a line: HepG2 cells viability qHTS for Zika virus inhibitors (AID 1347168). Note: % is set by controls: 0 for no effect and ±100 for the full control effect. The following applies: Zika counter-screen; series mostly up to 45.9 µM. The gist of the method:
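Luminescent ATP readout (CellTiter Glo) after 30 min at 37 degrees C gives viability; cells in DMEM + 4% FBS were treated 24 to 48 hours with compound, following overnight attachment.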

Assay [17] concerns Zika virus NS2B-NS3 protease (unlinked). Nature of the assay: Optimization of GU AMC qHTS for Zika virus inhibitors: Unlinked NS2B-NS3 protease assay (AID 1347151).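 Note: 0% = no-inhibitor control and -100% = no-enzyme control; nearly all actives have a fitted effect of over 80% in size.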 The following applies: recombinant ZIKV NS2B-NS3 protease, fluorogenic AMC substrate; series mostly up to 52.5 µM. The method, boiled down: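 Unlinked protease (25 nM final); buffer 10 mM Tris-HCl pH 8.0 + 0.01% Tween 20; AMC substrate; 15 min RT, dark; Δfluorescence normalized to no-inhibitor/no-enzyme controls; 4-parameter Hill fit.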

Records with an inconclusive call do not appear. The source made the active and inactive calls. Unless noted, calls come from the whole dose curve; as a rule, active = well fitted curve in the direction sought with a large enough effect; inconclusive = small, poorly fitted or top-dose-only effect, or another doubt; inactive = no such curve, though single readings can be large; an effect the other way counts as inactive or inconclusive.

Chain of Furin (Homo sapiens) (P09958 whole entry, looked up): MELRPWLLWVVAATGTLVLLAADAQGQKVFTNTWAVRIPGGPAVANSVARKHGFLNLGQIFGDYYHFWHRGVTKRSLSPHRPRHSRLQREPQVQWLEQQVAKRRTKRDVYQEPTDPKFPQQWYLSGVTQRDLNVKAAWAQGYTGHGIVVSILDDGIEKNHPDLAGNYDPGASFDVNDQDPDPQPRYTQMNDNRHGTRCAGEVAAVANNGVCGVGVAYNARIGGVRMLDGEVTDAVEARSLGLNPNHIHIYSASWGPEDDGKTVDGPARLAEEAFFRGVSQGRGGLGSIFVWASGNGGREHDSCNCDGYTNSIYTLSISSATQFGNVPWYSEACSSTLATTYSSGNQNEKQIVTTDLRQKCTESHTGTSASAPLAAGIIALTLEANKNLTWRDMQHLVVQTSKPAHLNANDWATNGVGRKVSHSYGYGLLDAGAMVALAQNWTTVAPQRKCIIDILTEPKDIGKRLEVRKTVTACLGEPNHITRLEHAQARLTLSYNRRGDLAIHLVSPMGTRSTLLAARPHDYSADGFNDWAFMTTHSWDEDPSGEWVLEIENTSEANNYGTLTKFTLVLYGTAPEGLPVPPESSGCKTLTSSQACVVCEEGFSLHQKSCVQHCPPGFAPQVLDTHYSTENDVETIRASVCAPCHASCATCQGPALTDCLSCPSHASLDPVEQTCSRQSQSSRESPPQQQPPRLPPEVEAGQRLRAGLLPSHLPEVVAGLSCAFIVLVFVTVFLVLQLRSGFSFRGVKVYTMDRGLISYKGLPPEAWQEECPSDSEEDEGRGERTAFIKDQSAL
Chain of Glucocorticoid receptor (Homo sapiens) (P04150 whole entry, looked up): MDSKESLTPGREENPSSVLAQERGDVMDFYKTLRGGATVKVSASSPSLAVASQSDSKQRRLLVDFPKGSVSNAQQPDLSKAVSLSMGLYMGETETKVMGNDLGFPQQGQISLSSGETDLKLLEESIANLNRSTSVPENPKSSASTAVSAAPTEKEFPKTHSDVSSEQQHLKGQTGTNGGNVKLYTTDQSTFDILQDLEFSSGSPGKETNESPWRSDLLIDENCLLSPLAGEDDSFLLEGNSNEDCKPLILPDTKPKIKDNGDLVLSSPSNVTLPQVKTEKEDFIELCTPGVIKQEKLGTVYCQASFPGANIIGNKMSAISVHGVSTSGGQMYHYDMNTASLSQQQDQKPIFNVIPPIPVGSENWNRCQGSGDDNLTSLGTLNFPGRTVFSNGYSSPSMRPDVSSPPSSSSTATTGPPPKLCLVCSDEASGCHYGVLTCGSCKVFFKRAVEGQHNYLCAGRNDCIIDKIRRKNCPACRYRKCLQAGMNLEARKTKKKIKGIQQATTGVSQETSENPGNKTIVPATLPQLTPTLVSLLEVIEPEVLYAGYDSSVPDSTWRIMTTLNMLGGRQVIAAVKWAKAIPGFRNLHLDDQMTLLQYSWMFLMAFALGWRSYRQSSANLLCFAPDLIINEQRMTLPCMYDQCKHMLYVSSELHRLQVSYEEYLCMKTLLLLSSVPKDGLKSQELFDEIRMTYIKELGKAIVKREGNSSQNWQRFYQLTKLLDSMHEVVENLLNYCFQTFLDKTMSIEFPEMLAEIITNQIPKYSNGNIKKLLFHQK
Chain of Ubiquitin carboxyl-terminal hydrolase 1 (Homo sapiens) (O94782 whole entry, looked up): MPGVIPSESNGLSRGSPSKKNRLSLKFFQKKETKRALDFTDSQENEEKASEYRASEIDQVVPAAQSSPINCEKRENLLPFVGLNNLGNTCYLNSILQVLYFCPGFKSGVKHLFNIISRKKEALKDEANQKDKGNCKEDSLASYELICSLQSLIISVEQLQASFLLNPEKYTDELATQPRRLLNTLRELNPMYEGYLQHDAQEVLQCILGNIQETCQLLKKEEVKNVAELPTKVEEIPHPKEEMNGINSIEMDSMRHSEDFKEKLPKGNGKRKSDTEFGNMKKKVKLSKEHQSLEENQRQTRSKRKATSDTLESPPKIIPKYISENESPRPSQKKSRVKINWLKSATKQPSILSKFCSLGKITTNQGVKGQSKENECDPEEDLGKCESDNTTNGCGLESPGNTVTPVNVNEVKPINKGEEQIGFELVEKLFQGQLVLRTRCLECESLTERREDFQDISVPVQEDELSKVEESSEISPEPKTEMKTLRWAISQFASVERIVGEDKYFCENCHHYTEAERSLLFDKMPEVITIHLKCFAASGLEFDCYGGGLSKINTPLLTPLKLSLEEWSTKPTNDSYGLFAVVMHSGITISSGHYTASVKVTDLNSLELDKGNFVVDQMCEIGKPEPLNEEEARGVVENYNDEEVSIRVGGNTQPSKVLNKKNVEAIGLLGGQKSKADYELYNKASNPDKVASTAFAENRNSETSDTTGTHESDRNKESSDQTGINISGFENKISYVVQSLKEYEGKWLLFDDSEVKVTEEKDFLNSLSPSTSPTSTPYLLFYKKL
Chain of 3',5'-cyclic-AMP phosphodiesterase 4B (Homo sapiens) (Q07343 whole entry, looked up): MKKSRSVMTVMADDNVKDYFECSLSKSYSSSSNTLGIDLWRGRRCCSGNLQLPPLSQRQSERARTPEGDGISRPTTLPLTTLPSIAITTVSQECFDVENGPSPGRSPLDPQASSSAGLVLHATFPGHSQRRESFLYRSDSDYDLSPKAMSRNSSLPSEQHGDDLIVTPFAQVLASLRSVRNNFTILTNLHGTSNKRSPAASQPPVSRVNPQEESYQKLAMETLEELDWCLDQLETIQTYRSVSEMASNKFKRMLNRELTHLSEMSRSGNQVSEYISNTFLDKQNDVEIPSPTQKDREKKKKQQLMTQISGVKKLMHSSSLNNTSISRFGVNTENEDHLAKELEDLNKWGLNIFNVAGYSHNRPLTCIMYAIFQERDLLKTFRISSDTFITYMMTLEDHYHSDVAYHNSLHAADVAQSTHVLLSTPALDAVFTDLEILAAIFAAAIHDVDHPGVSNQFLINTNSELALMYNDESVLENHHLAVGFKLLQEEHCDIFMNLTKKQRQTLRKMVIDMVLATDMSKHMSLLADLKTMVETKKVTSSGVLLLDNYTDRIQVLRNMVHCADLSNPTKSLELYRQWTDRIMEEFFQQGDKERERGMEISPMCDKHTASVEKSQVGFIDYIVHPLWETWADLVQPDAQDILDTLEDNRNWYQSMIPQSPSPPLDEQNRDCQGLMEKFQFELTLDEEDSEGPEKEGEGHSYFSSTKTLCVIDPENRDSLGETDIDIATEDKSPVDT

With `O=C(O)COc1ccc(-c2nccc3c2C(=O)N(Cc2cccc(C(F)(F)F)c2)CC(COc2cccc(F)c2)O3)cc1` (stereo unspecified), the Potency result in assay [1], in assay [2] and in assay [4] was “inactive” each time. The Potency in assay [3] was 28.2 µM (active).

Regarding `CC[C@@H](C(=O)[C@H](C)[C@@H](O)[C@H](C)CCc1ccc(C)c(O)c1C(=O)O)C1O[C@@](CC)(C2CC[C@](O)(CC)[C@H](C)O2)C[C@@H]1C` (stereo partly specified), the Potency entry in assay [1] and in [7] was “inactive” throughout. In addition, the figures for the Potency in assay [5], in assay [6] and in [3] were 9.84 µM (active), 158 µM (active) and 31.6 µM (active), respectively.

For `CC[C@@H]1O[C@]2(C=C[C@@H]1C)C[C@H]1C[C@H](CC=C(C)[C@@H](O[C@@H]3C[C@H](OC)[C@H](O[C@@H]4C[C@H](OC)[C@H](O)[C@H](C)O4)[C@H](C)O3)[C@@H](C)C=CC=C3CO[C@@H]4[C@@H](O)C(C)=C[C@@H](C(=O)O1)[C@]34O)O2`, the results for the activity change, negative = inhibition in [8] and in [14] (at 25.7 µM (top of the series)) were 6.2% (inactive) and -16.6% (inactive), respectively. Besides, in assay [9], the activity, negative = inhibition was -5.99% (inactive). Besides, the values for the Potency in [10], in assay [11] and in assay [4] were > 20.6 µM (inactive), > 20.6 µM (inactive) and 9.97 µM (active), respectively. Besides, the Potency entry in assay [12], in assay [13], in assay [15], in [1] and in [16] was “inactive” throughout. Further, the max response is -4.3% in assay [14] (measured here: cell count channel max response) and -18.8% in [14] (measured here: lipid channel max response).

Consider `O=C(COc1ccccc1C(=O)OCC(=O)Nc1cccc2ccccc12)Nc1ccc(Br)cc1`, for which the Potency result in [1], in assay [3] and in [4] was “inactive” throughout.

Turning to `Cc1cccc(C(=O)Nc2ccc(C(=O)OCc3cc(=O)n4c5c(sc4n3)CCCC5)cc2)c1`, the Potency in assay [1] was 46.9 µM (active). Also, the Potency entry in assay [4] is “inactive”.

Take `Cc1cc(S(=O)(=O)Nc2ccc(C(=O)O)cc2)c(C)c(S(=O)(=O)c2ccc(Cl)cc2)c1`: the Potency entry in assay [1], in [2] and in [4] was “inactive” in each case. The Potency in assay [3] was 141 µM (active).

With `O=C(O)COc1ccc(-c2nccc3c2C(=O)N(Cc2ccccc2)CC(COc2ccc4cccnc4c2)O3)cc1` (stereo unspecified), the results for the Potency in [1] and in assay [3] were 49.4 µM (active) and 44.7 µM (active), respectively.

`O=S(=O)(Nc1ccc(O)c(Sc2nc3ccccc3s2)c1)c1cc(Cl)ccc1Cl`: the Potency entry in assay [1] and in assay [4] was “inactive” throughout. For the same compound, the Potency in assay [5] is 22.4 µM (active); in assay [6], 112 µM (active); in assay [3], 44.7 µM (active).

In the case of `CCOc1ccc(C2C(=O)N(C3CCCCCC3)CC(=O)N2CCc2ccc(Cl)cc2)cc1OC` (stereo unspecified), the Potency entry in assay [17] and in assay [16] was “inactive” each time. Also, the Potency in assay [4] was 18.6 µM (active).
